7 molecules from PubChem BioAssay (NCI) can be followed below.

Molecules are shown by their SMILES. The panel holds about 83,000 compounds, 20% with a hit somewhere; the sample as a whole holds those more often.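 The test compound was applied at a single concentration to cells in 96-well plates for 48 hours, and percent growth was recorded.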 Values without a mark were called inactive. Active and inactive are the calls of the source. The calls were made as follows: active = growth percent below 10; inactive = the rest.

Some test systems named below: NCI-H23 lung; NCI-H226 lung; NCI-H322M lung; HOP-62 NSCLC; NCI-H460 lung; HOP-92 NSCLC; NCI-H522 lung; A549/ATCC NSCLC; 786-0 renal; COLO 205 colon; DU-145 prostate; MALME-3M melanoma; MDA-MB-231 breast; RXF 393 renal; SF-268 CNS; SF-295 CNS; SF-539 CNS; UACC-257 melanoma; M14 melanoma.
Holding throughout (test): NCI-60 one-dose screen, 48 h (100 = growth as untreated, 0 = no growth, -100 = all killed)
Conditions in all cases: 10 µM unless noted

For `Cc1ccc(C(=O)/C(=C\c2ccc([N+](=O)[O-])cc2)S(=O)Cc2ccc(Cl)cc2)cc1` (stereo not drawn), the growth in the experiment on NCI-H23 lung was 41%; in the experiment with NCI-H226 lung, 66.4%; in the experiment on NCI-H322M lung, 80.3%; in the experiment on HOP-62 NSCLC, 46.7%; in the experiment on NCI-H460 lung, 30%; in the experiment on HOP-92 NSCLC it was 64.8%. Further, the growth in the experiment on NCI-H522 lung was -5.71% (active); in the experiment with A549/ATCC NSCLC it was 84.1%; in the experiment on 786-0 renal it was -52.4% (active); with COLO 205 colon, 20.7%; in the experiment with DU-145 prostate it was 23.3%; in the experiment on MALME-3M melanoma it was 34.1%. Further, the growth in the experiment with MDA-MB-231 breast is 23.8%; in the experiment with RXF 393 renal it was -69% (active); with SF-268 CNS, 25.5%; in the experiment on SF-295 CNS it was 73.2%; in the experiment on SF-539 CNS it was 53.5%; in the experiment on UACC-257 melanoma, 94.9%. In addition, the growth in the experiment with M14 melanoma is 41.4%.

With `COc1cc(C2=NN(C(C)=O)C(c3cc(OC)c(OC)c(OC)c3)C2)ccc1O` (stereo not drawn), the growth in the experiment on NCI-H23 lung is 29.5%; in the experiment with NCI-H226 lung it was 38.5%; in the experiment on NCI-H322M lung, 35.2%; in the experiment with HOP-62 NSCLC it was 32.8%; in the experiment on NCI-H460 lung, -6.58% (active); in the experiment on HOP-92 NSCLC, 48.5%. Further, the growth in the experiment with NCI-H522 lung is -33.8% (active); in the experiment with A549/ATCC NSCLC, 21.7%; in the experiment on 786-0 renal it was 17.9%; with COLO 205 colon it was -17.2% (active); in the experiment on DU-145 prostate it was -1.86% (active); in the experiment on MALME-3M melanoma it was 49.4%. Moreover, the growth was 4.4% (active) in the experiment on MDA-MB-231 breast; -20.9% (active) in the experiment on RXF 393 renal; 36.2% in the experiment on SF-268 CNS; -55.6% (active) with SF-295 CNS; -30.7% (active) in the experiment on SF-539 CNS; 60% in the experiment with UACC-257 melanoma. For the same molecule, in the experiment with M14 melanoma, the growth is -28.3% (active).

Turning to `C#Cc1cccc(NC(=O)Nc2cccc(NC(=O)CCl)c2)c1`, the growth with NCI-H23 lung was -82.8% [8.25 µM] (active); with NCI-H226 lung it was -12.1% [8.25 µM] (active); with NCI-H322M lung it was 88.9% [8.25 µM]; in the experiment on HOP-62 NSCLC, 36.1% [8.25 µM]; with NCI-H460 lung, -32.2% [8.25 µM] (active); in the experiment with HOP-92 NSCLC, -53.1% [8.25 µM] (active). Moreover, the growth in the experiment with NCI-H522 lung is -37.5% [8.25 µM] (active); in the experiment with A549/ATCC NSCLC, 56.8% [8.25 µM]; in the experiment with 786-0 renal it was -65.1% [8.25 µM] (active); with COLO 205 colon it was -51.3% [8.25 µM] (active); in the experiment on DU-145 prostate, 44.4% [8.25 µM]; in the experiment on MALME-3M melanoma it was -50.2% [8.25 µM] (active). For the same molecule, the growth with MDA-MB-231 breast was -61% [8.25 µM] (active); in the experiment on RXF 393 renal it was -48.7% [8.25 µM] (active); in the experiment on SF-268 CNS, -2.2% [8.25 µM] (active); with SF-295 CNS, 45% [8.25 µM]; in the experiment with SF-539 CNS it was -95.2% [8.25 µM] (active); in the experiment on UACC-257 melanoma, 48.7% [8.25 µM]. Besides, the growth in the experiment on M14 melanoma was 6.26% [8.25 µM] (active).

Take `c1ccc(Cn2cnc3ccc(-c4nc(-c5ccc6c(c5)ncn6C5CCCCC5)cn5ccnc45)cc32)cc1`: the growth with NCI-H23 lung was -22.8% (active); in the experiment on NCI-H226 lung it was -63.1% (active); with NCI-H322M lung it was 16%; in the experiment with HOP-62 NSCLC, -9.39% (active); in the experiment with NCI-H460 lung, -20.3% (active); with HOP-92 NSCLC it was -83.6% (active). For the same molecule, the growth in the experiment with NCI-H522 lung is -35.2% (active); in the experiment with A549/ATCC NSCLC it was -5.05% (active); with 786-0 renal it was -19.4% (active); in the experiment on COLO 205 colon, -29.9% (active); with DU-145 prostate, -28.2% (active); in the experiment on MALME-3M melanoma, -15.4% (active). For the same molecule, the growth is -70.1% (active) in the experiment on MDA-MB-231 breast; -76.9% (active) in the experiment with RXF 393 renal; -0.106% (active) in the experiment on SF-268 CNS; -81.4% (active) with SF-295 CNS; -77.6% (active) in the experiment with SF-539 CNS; -32.7% (active) with UACC-257 melanoma. Also, in the experiment on M14 melanoma, the growth is -4.44% (active).

As to `OC(c1ccc(F)c(C(F)(F)F)c1)c1cnccc1NC1CCCCC1` (stereo not drawn), the growth with NCI-H23 lung is 51.7%; in the experiment with NCI-H226 lung it was 78.1%; in the experiment on NCI-H322M lung, 89.5%; in the experiment on HOP-62 NSCLC, 85.8%; in the experiment with NCI-H460 lung, 69.5%; in the experiment on HOP-92 NSCLC it was 40.2%. For the same molecule, the growth in the experiment with NCI-H522 lung is 67.1%; in the experiment on A549/ATCC NSCLC it was 69.9%; with 786-0 renal it was 63.6%; in the experiment on COLO 205 colon it was -60.8% (active); in the experiment on DU-145 prostate, 90.2%; in the experiment with MALME-3M melanoma, 71.8%. The growth in the experiment on MDA-MB-231 breast is 55.2%; in the experiment with RXF 393 renal, 68.6%; in the experiment on SF-268 CNS, 79.6%; in the experiment with SF-295 CNS, 74.1%; in the experiment on SF-539 CNS it was 85.4%; in the experiment on UACC-257 melanoma, 87.4%. Besides, the growth in the experiment on M14 melanoma was 77.8%.

`COc1ccc(-c2nc(S(=O)(=O)c3ccccc3)c(S(=O)CC(=O)N3CCC(C)CC3)o2)cc1` (stereo not drawn): the growth with NCI-H23 lung was 54.1%; in the experiment on NCI-H226 lung, 80.3%; with NCI-H322M lung it was 73.2%; in the experiment with HOP-62 NSCLC it was 76.6%; with NCI-H460 lung, 80.4%; in the experiment on HOP-92 NSCLC, -22.6% (active). Also, the growth with NCI-H522 lung was -86.6% (active); in the experiment with A549/ATCC NSCLC, 77.4%; with 786-0 renal, 10.3%; in the experiment with COLO 205 colon it was 48.7%; with DU-145 prostate it was 42.5%; in the experiment with MALME-3M melanoma it was -16.6% (active). The growth with MDA-MB-231 breast is 24.7%; in the experiment on RXF 393 renal, 17.2%; in the experiment with SF-268 CNS, 62.5%; with SF-295 CNS, 92.9%; in the experiment with SF-539 CNS, 40.4%; in the experiment with UACC-257 melanoma, 65.9%. Besides, the growth in the experiment with M14 melanoma was 35.1%.

`Cc1ccc(C(=O)/C(=C/c2ccc([N+](=O)[O-])cc2)SCc2ccc(Cl)cc2)cc1`: the growth was 61.8% with NCI-H23 lung; 76.3% in the experiment with NCI-H226 lung; 75.5% in the experiment on NCI-H322M lung; 100% with HOP-62 NSCLC; 74.6% in the experiment with NCI-H460 lung; 92% in the experiment on HOP-92 NSCLC. The growth in the experiment with NCI-H522 lung is 63.1%; in the experiment with A549/ATCC NSCLC it was 67.9%; with 786-0 renal it was 52.1%; in the experiment with COLO 205 colon, 82.7%; in the experiment with DU-145 prostate, 86.9%; in the experiment with MALME-3M melanoma, 83.3%. Moreover, the growth with MDA-MB-231 breast was 83.8%; with RXF 393 renal it was 95.4%; in the experiment with SF-268 CNS, 69.8%; in the experiment on SF-295 CNS, 83.3%; in the experiment on SF-539 CNS, 112%; with UACC-257 melanoma it was 83%. Besides, the growth in the experiment on M14 melanoma is 74.6%.
